RE007 growth inh = less growth of the S. pombe RE007 Vpr strain | S. pombe RE007 Vpr strain, BacTiter-Glo ATP luminescence, 24 h | Potency, µM (highest dose often 92.2 µM), inactives show at the top dose activity change, negative = less growth, most hits filed as inhibitors | 360,000 compounds, 0.21% hits; active = well fitted falling curve with a large enough effect; inconclusive = small, poorly fitted or top-dose-only effect; inactive = no such curve, though single readings can be large or run the other way; note: % is set by controls: 0 for no effect and ±100 for the full control effect; nearly all actives have a fitted effect of over 50% in size
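Fission yeast RE007 carrying one integrated HIV-1 vpr copy, seeded at OD 0.01 in PMG+AL medium with 23 nL pinned compound. Grown 24 h at 30 degrees; viability read by BacTiter-Glo luminescence after 5 min.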
Tb PYK inh = blocks Trypanosoma brucei pyruvate kinase; 410,000 compounds, 0.12% hits; Potency, µM (highest dose often 76.8 µM), without a hit: at the top dose activity, negative = inhibition, hits mostly inhibitors; Q57TT1; TbPYK enzyme, Kinase-Glo Plus ATP luminescence, 45 min; note: % is set by controls: 0 for no effect and ±100 for the full control effect; nearly all actives have a fitted effect of over 50% in size
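Activity of T. brucei pyruvate kinase was followed by Kinase-Glo Plus luminescence after the enzyme reacted 45 min at room temperature with 130 uM ADP (final) and substrate. Test compounds were added before ADP at multiple concentrations.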
AMA1 RON2 block = AMA1-RON2 (P. falciparum) interaction inhibition. Potency, µM (titrated, usually from 58.2 µM), for the others: at the highest dose activity change, negative = inhibition, usual class: inhibitors. AlphaScreen AMA1-biotinylated RON2 peptide binding. 360,000 compounds, 0.2% hits;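 note: 0% = vehicle wells and -100% = peptide control; nearly all actives have a fitted effect of over 45% in size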
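AMA1 (3D7) with his tag at 25 nM final met compounds first, then biotinylated RON2 peptide at 25 nM; detection used donor plus acceptor beads, 10 µg/mL apiece, read by AlphaScreen after 30 min at room temperature.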
LmPK inhibitor = LmPK (Leishmania mexicana) enzyme inhibition; purified LmPK, Kinase-Glo ATP luminescence, 1 h; Potency, µM (top dose mostly 57.5 µM), for inactives: at the top dose activity change, negative = inhibition, most hits filed as inhibitors; 290,000 compounds, 0.37% hits; note: % is set by controls: 0 for no effect and ±100 for the full control effect
Target sequence (Q27686 whole entry, looked up): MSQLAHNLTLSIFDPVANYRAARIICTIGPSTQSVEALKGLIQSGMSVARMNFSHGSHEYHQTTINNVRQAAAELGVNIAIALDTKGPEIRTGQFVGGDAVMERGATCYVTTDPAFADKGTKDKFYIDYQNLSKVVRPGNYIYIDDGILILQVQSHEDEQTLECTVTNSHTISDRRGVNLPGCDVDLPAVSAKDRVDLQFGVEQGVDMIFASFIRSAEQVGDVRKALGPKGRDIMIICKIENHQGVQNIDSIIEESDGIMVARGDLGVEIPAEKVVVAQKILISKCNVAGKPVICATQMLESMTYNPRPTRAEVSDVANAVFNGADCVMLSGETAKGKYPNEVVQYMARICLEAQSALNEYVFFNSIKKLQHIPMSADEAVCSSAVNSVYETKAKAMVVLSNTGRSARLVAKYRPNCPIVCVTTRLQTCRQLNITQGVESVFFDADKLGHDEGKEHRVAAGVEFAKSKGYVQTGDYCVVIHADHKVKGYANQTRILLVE
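ATP generated from ADP (0.1 mM) and PEP (0.5 mM) by 0.1 nM LmPK over 1 h at room temperature (pH 7.2 imidazole buffer) was detected by coupled luciferase luminescence. Values were normalized to uninhibited and no-enzyme wells.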
SARS PLP yeast = blocks SARS-CoV papain-like protease in a yeast assay | S. cerevisiae expressing SARS-CoV PLpro, growth rescue | Potency, µM (doses to about 32.9 µM), inactives show at the highest dose activity, positive = growth rescue, hits mostly activators | 330,000 compounds, 0.19% hits | AID 485353; calls by dose curve; note: 0% is about no effect; nearly all actives have a fitted effect of over 55% in size
* = called active by the depositor; ? = inconclusive; . = not tested or not shown; [ ] = dose if it differs, or a comment. This is a sample that favours compounds with a hit; in the whole collection about 0.81% have one here. Unless noted, calls come from the whole dose curve; as a rule, active = well fitted curve in the direction sought with a large enough effect; inconclusive = small, poorly fitted or top-dose-only effect, or another doubt; inactive = no such curve, though single readings can be large; an effect the other way counts as inactive or inconclusive. Potency is the fitted concentration of half-maximal effect.

SMILES | RE007 growth inh | Tb PYK inh | AMA1 RON2 block | LmPK inhibitor | SARS PLP yeast
N/C(=N\OC(=O)c1ccc(F)cc1)c1nonc1N | ? | ? | 25% | 14µM* | -7%
CC(=O)Nc1ccc2c(c1)Cc1cc(N3C(=O)C=CC3=O)ccc1-2 | 4.5µM* | ? | -10% | . | .
F[Si-2](F)(F)(F)(F)F | . | -5% | . | . | .
CCc1cc(SC#N)cc(C)c1NC(=O)CCl | 23% | -8% | -8% | -2% | -18%
O=C(Cn1c2ncccc2c(=O)n1-c1ccccc1)Nc1cccc(C(F)(F)F)c1 | . | -2% | . | . | .
CCN(CC)c1ccc(/C=N/NC(=O)c2ccoc2C)cc1 | -26% | ? | 26% | 14µM* | -1%
CCSc1nnc(NC(=O)c2ccccn2)s1 | 11µM* | -12% | -6% | ? | -12%
Cc1ccc(NC(=O)CSC(C)C(=O)OCc2cc(=O)oc3cc(O)ccc23)cc1 (configuration not stated) | 7% | 0% | 14% | . | .
Oc1ccc(/C=N/Nc2nn3cnnc3c3ccccc23)cc1 | -23% | 0% | 73% | 14µM* | -3%
CCOC(=O)c1cc(NC(=O)N(CC)C2CCCCC2)c(C)nc1C | -4% | -6% | 2% | 4% | 14µM*
COc1ccc(CC(=O)N/N=C(\C)CC(=O)Nc2ccc(N(C)C)cc2)cc1 | -16% | -6% | 12% | -1% | -4%
C(=N\N1CCN(c2ccccn2)CC1)/c1cccc2ccccc12 | -11% | -1% | 14µM* | -3% | -1%
O=C(O)C1=NN(c2cc(Cl)c(S(=O)(=O)O)cc2Cl)C(=O)C1 | 12% | 5% | 2.8µM* | . | .
CS(=O)(=O)OCCCNCCCOS(C)(=O)=O | . | -11% | . | . | .
CCOC(=O)N1CCN(C2CC(=O)N(c3ccccc3)C2=O)CC1 (configuration not stated) | -15% | 3% | 2% | -5% | -8%
Cc1cccc(OCCCSc2nc3ccccc3[nH]2)c1 | 45µM* | 3% | 28% | 3% | -40%
O=[N+]([O-])c1cccnc1N/N=C/c1ccccc1O | 0% | -27% | 30% | 14µM* | -1%
c1ccc(-c2nc(N3CCOCC3)sc2-c2ccccc2)cc1 | 3% | 3% | -15% | -8% | -25%
COc1ccc(C2CC(=O)N3CN(C4CCCCC4)CSC3=C2C#N)c(OC)c1 (configuration not stated) | . | 18µM* | . | . | .
CCCCCCCCCCCCCCCC(=O)OC[C@@H](COP(=O)([O-])OCC[N+](C)(C)C)OC(=O)CCCCCCCCCCCCCCC | . | -10% | . | . | .
CC(C)Oc1cccc(C(=O)Nc2ccc3oc(-c4ccccc4)nc3c2)c1 | . | 1% | . | . | .
CC(C)n1c(-c2ccc(C(C)(C)C)cc2)n[nH]c1=S | -7% | ? | 43% | 8.9µM* | 16%
O=C(CSc1nc2ccccc2s1)Nc1cc(S(=O)(=O)N2CCOCC2)ccc1O | 15% | ? | -15% | 7% | 13µM*
COc1ccc(C(C)(O)c2nc(-c3cccc(C(F)(F)F)c3)cs2)cc1 (configuration not stated) | 35µM* | -15% | 15% | . | .
O=Cc1ccc(-c2nc3ccccc3s2)o1 | -10% | -13% | -12% | 16µM* | -4%
SMILES | RE007 growth inh | Tb PYK inh | AMA1 RON2 block | LmPK inhibitor | SARS PLP yeast
COc1cccc(C(=O)COC(=O)C2CC3CCCC(C2)C3=O)c1 (configuration not stated) | 2% | -3% | 0% | . | -2%
CCCCn1c(-c2csc(CC)c2)n[nH]c1=S | -4% | 4µM* | 61% | ? | -12%
O=c1cc2c(=O)oc3cc(O)c(O)oc3c2c(O)c1O | -3% | -18% | 10µM* | -18% | 1%
CC[N+]1(C)CCC(O)(c2ccc(OC)cc2)C(C(=O)c2ccc(OC)cc2)C1 (configuration not stated) | 40µM* | -11% | 13% | . | .
Cc1ccc(-c2cc(C(=O)O)c3cc(Br)ccc3n2)o1 | . | 10µM* | -1% | -25% | 6%
CCOC(=O)c1cnc(Nc2nc3ccccc3o2)nc1C | -9% | ? | 33% | 14µM* | 0%
O=[N+]([O-])c1ccccc1-c1ccc(C(=S)N2CCCCC2)o1 | -18% | -6% | 25µM* | -4% | -1%
Cc1csc(NC(=O)c2sccc2C)n1 | -27% | -28% | 5% | 14µM* | -5%
O=C(CCNc1ccccc1)c1ccc2c(c1)OCO2 | 32µM* | 3% | 3% | -13% | -14%
Cc1ccc(N=Cc2c(C)[nH]n(-c3nc4ccccc4[nH]3)c2=O)cc1 | 3.2µM* | ? | 24%[11.6 µM] | 25µM* | -72%
O=C(C=Cc1ccccn1)c1ccccc1 | 25µM* | 4% | 2% | . | .
Cc1cc(C)n2cnnc2n1 | -19% | -8% | 0% | -2% | 0%
Cc1ccc2c(c1)c1nnc(SCC(=O)N3CCCc4ccccc43)nc1n2CC(=O)O | 6% | 2% | 0% | 4.5µM* | -3%
COc1cc2c(cc1NC(=O)C(F)(F)F)-c1ccc(NC(=O)C(F)(F)F)cc1C2 | 1% | -2% | 27% | . | .
NC(=S)N/N=C/c1ccc2cccc(OCc3ccccc3)c2n1 | 1% | -11% | 58% | 0% | 11%
CCCn1c(NC(=O)C2CCN(C(=O)c3ccccc3C)CC2)nc2ccccc21 | -1% | 1% | 68% | . | -1%
C[C@H]1CN=C(N(C)C)N1CCCCc1ccccc1 | 4% | 3% | 0% | . | 4%
CCOC(=O)N1CCN(C2CC(=O)N(c3ccc(Cl)c(Cl)c3)C2=O)CC1 (configuration not stated) | 11µM* | -7% | 0% | -2% | -96%
COC(=O)c1ccc(=O)c2nc3/c(=C/O)c(O)cc(=O)c3[nH]c12 | 17% | 1% | 1.3µM* | -11% | 3.2µM*
Cc1ccsc1C(=O)Nc1cccc(-n2cnnn2)c1 | 9% | -9% | -5% | 4% | 14%
O=C(OCN1C(=O)c2ccccc2C1=O)C1CCCCC1 | -9% | 0% | 7% | 6% | -2%
Cc1ccc(C)c(N2CCN(S(=O)(=O)c3ccc4oc(=O)c5ncn(C)c5c4c3)CC2)c1 | . | -1% | . | . | .
COc1cc(N2C(=O)C=CC2=O)c(OC)cc1Cl | 40µM* | ? | -7% | 14µM* | -6%
FC(F)(F)C(F)(F)C(F)(F)C(F)(F)C(F)(F)C(F)(F)C(F)(F)C(F)(F)Br | . | -3% | . | . | .
Cc1nc(/C(N)=N/OC(=O)c2ccccc2Cl)c(C(F)(F)F)o1 | -8% | -21% | 10% | 13µM* | -2%
CC(=O)ON=C1C=CC(=C(C#N)c2ccccc2)C=C1 | 4µM* | ? | 28µM* | . | .
O=[N+]([O-])c1ccccc1/C=N/N1CCN(c2ccc(Cl)cc2)CC1 | -17% | -9% | ? | 5% | -13%
O=C(O)[C@@H](O)[C@@H](O)[C@@H](O)[C@@H](O)C(=O)O (tested in a mixture with another compound) | . | -6% | . | . | .
Cc1ccc(Cl)cc1-n1ncc2c(Nc3ccc4c(c3)OCCO4)ncnc21 | . | -4% | . | . | .
